For 36 compounds, Potency, activity change, negative = cytotoxic and outcome results are on record in PubChem BioAssay (NCATS).

Assay [1] in a line: qHTS of pediatric cancer cell lines to identify multiple opportunities for drug repurposing: Confirmatory screen for RD cells (AID 1347124).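 Also: cells exposed to compound for 48 h before viability readout; nearly all actives have a fitted effect of over 65% in size.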 Also: potency is read from the fitted curve at half-maximal effect. As to activity change, negative = cytotoxic: % is scaled to controls: 0 for no effect and ±100 for the full control effect. An excerpt:
(§1) Drug repurposing or repositioning has been offered as a strategy for drug development in oncology programs. This approach has special potential for childhood cancers and other rare or orphan diseases, where the expected return on new drug development has been a disincentive to pharmaceuticals.
(§2) In this project we exploit the poly-pharmacology of drugs to discover new indications via phenotypic screening of a panel of 19 well-characterized cell lines derived from solid tumors seen in children and adolescents. The goal is to identify approved drugs with previously unrecognized anticancer properties that has the potential to reveal new mechanisms and biological processes involved in carcinogenesis or drug resistance. We employed a titration-based paradigm (quantitative high-throughput screening or qHTS), where all compounds were tested at multiple concentrations for their effect on cell viability. Concentration-response curves (CRCs) were derived directly from the primary screen, and both potency and efficacy values were used to identify compounds with robust bioactivity profiles. We screened the NIH Chemical Genomics Center (NCGC) Pharmaceutical Collection (NPC) and Mechanism Interrogation Plate (MIPE) small molecule collections of approved and investigational compounds against these cell lines; and measured metabolically active cells after 48 hours of compound treatment as a proxy for cell viability.
(§3) Assay Submitter: Nathalia J. Martinez, National Center for Advancing Translational Sciences, National Institutes of Health, Rockville, MD, USA; email: natalia.martinez@nih.gov
[1] Shen, M et al. Quantitative high-throughput phenotypic screening of pediatric cancer cell lines identifies multiple opportunities for drug repurposing. Oncotarget 2017 Dec 19;9(4):4758-4772. PMID 29435139.
The cells were obtained from University of North Carolina (UNC), Pediatric Preclinical Testing Program (PPT), and Coriell Institute (CI).
qHTS cell viability assay:
Cells were assayed in growth media at a density of 500-1,000 cells/well. Five microliters of cells were dispensed into 1,536-well, white, solid-bottom, TC-treated plates (Greiner Bio One) using a multidrop dispenser and incubated at 37 degrees C, 5% CO2, under a humidified atmosphere for 5 hours. Twenty-three nanoliters of compounds and controls (neutral control DMSO or positive control bortezomib at final concentration of 2.3 µM) were subsequently transferred by Kalypsys pintool. For primary screens, the MIPE collection was tested at 11-point dilutions (final concentrations range from 0.78 nM to 46 µM) and the NPC collection at 8-point dilutions (final concentrations range from 0.59 nM to 46 µM). Compounds tested in follow-up screens were assayed at 11-point dilutions. Cells were incubated for 48 hours, followed by addition of 3 µL of CellTiter-Glo (Promega). After a 15 min incubation at room temperature, samples were analyzed for luminescence intensity using a ViewLux High-throughput CCD imager equipped with clear filters.
In general terms: Quantitative high-throughput screening tests each substance at several concentrations.

Assay [2] in a line: qHTS of pediatric cancer cell lines to identify multiple opportunities for drug repurposing: Confirmatory screen for Rh41 cells (AID 1347123).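 Also: 48 h compound exposure; plate controls were DMSO for no effect and bortezomib for full effect; nearly all actives have a fitted effect of over 60% in size.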 The method, boiled down:
(§4)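 Viability after 48 h compound treatment at 37C, 500-1,000 cells/well, read as ATP luminescence with CellTiter-Glo. Primary screens used 11-point (MIPE, 0.78 nM-46 µM) or 8-point (NPC, 0.59 nM-46 µM) final concentrations; follow-up screens used 11-point dilutions.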

Assay [3] in a line: qHTS of pediatric cancer cell lines to identify multiple opportunities for drug repurposing: Confirmatory screen for Rh18 cells (AID 1347125). Also: % is scaled to controls: 0 for no effect and ±100 for the full control effect; nearly all actives have a fitted effect of over 55% in size. The method, boiled down: as §4
A short description of assay [4]: qHTS of pediatric cancer cell lines to identify multiple opportunities for drug repurposing: Confirmatory screen for Rh30 cells (AID 1347126). Also: % is scaled to controls: 0 for no effect and ±100 for the full control effect; nearly all actives have a fitted effect of over 55% in size. An outline of the steps:
as §4

The nature of assay [5]: qHTS of pediatric cancer cell lines to identify multiple opportunities for drug repurposing: Confirmatory screen for Saos-2 cells (AID 1347127).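 Also: plate controls were DMSO for no effect and bortezomib for full effect; nearly all actives have a fitted effect of over 60% in size.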 The method, boiled down: as §4
The nature of assay [6]: qHTS of pediatric cancer cell lines to identify multiple opportunities for drug repurposing: Confirmatory screen for SK-N-SH cells (AID 1347129).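 Also: cells exposed to compound for 48 h before viability read; plate controls were DMSO for no effect and bortezomib control for full effect; nearly all actives have a fitted effect of over 60% in size.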 An outline of the steps: as §4
For assay [7], the target named is N-terminal Xaa-Pro-Lys N-methyltransferase 1 (Homo sapiens) (UniProt Q9BV86). The assay is described as follows: qHTS Assay for Inhibitors of N-terminal methyltransferase 1 (NTMT1): LOPAC validation of the NTMT1 SAHH-coupled ThioGlo3 Assay (AID 1347143).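 Also: SAH from peptide methylation measured as thiol fluorescence via SAHH coupling and ThioGlo3; nearly all actives have a fitted effect of over 70% in size.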 Also: potency is read from the fitted curve at half-maximal effect. The method, boiled down:
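Steps: dispense 125nM NTMT1; pin-transfer test compounds at several concentrations, with 1uM RCC1-6 peptide as control; incubate 1 min; start with reagent holding 100uM SAM, 10uM SAHH, 15uM ThioGlo3; read at 0 and 30 min.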

Assay [8] relates to Zika virus NS2B-NS3 protease (unlinked). The assay is described as follows: Optimization of GU AMC qHTS for Zika virus inhibitors: Unlinked NS2B-NS3 protease assay (AID 1347151). Also: nearly all actives have a fitted effect of over 80% in size. Also: potency is read from the fitted curve at half-maximal effect. The method, boiled down:
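In this qHTS, compounds acted on 25 nM unlinked Zika NS2B–NS3 in pH 8.0 Tris/Tween buffer. Cleavage of an AMC peptide ran 15 min at room temperature, to about 20% conversion.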

Assay [9] can be described thus: qHTS of pediatric cancer cell lines to identify multiple opportunities for drug repurposing: Confirmatory screen for OHS-50 cells (AID 1347128).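 Also: compound exposure lasted 48 h at 37 degrees C; % is scaled to controls: 0 for no effect and ±100 for the full control effect; nearly all actives have a fitted effect of over 55% in size.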
Source text: as §1, §2, §3
[1] Shen, M et al. Quantitative high-throughput phenotypic screening of pediatric cancer cell lines identifies multiple opportunities for drug repurposing. Oncotarget 2017 Dec 19;9(4):4758-4772. PMID 29435139. […]
Cells were assayed in growth media at a density of 500-1,000 cells/well. […] After a 15 min incubation at room temperature, samples were analyzed for luminescence intensity using a ViewLux High-throughput CCD imager equipped with clear filters.

In another assay the target is Furin (Homo sapiens) (UniProt P09958). The assay is described as follows: Furin counterscreen qHTS for Zika virus inhibitors (AID 1347149). Also: potency is read from the fitted curve at half-maximal effect; nearly all actives have a fitted effect of over 70% in size. The method, boiled down:
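Counterscreen measures cleavage of 2 microM BOC-RVRR-AMC, below its ~15 microM Km, by 5 nM full-length human furin at pH 7.0 after a 15-min compound preincubation. Inhibition derives from the 15-min fluorescence increase at 37C.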
A general note: A counterscreen serves to expose hits that act by an unwanted route or on another target.

Several values for one entry are separate records, joined by “and”; a condition that tells them apart may be missing. Identical values can stand only once. Results filed as inconclusive are left out. A number with no mark means an inactive call. Activity calls are given as the source filed them. Calls follow the shape of the dose curve; as a rule, active = well fitted curve in the direction sought with a large enough effect; inconclusive = small, poorly fitted or top-dose-only effect, or another doubt; inactive = no such curve, though single readings can be large; an effect the other way counts as inactive or inconclusive.

N-terminal Xaa-Pro-Lys N-methyltransferase 1 (Homo sapiens), sequence (Q9BV86 whole entry, looked up): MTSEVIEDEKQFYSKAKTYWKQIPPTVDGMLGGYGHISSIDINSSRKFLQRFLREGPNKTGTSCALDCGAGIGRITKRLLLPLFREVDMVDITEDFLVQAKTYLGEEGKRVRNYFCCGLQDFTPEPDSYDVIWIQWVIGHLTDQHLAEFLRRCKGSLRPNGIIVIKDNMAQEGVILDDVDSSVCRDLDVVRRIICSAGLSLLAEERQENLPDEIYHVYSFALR
Furin (Homo sapiens), sequence (P09958 whole entry, looked up): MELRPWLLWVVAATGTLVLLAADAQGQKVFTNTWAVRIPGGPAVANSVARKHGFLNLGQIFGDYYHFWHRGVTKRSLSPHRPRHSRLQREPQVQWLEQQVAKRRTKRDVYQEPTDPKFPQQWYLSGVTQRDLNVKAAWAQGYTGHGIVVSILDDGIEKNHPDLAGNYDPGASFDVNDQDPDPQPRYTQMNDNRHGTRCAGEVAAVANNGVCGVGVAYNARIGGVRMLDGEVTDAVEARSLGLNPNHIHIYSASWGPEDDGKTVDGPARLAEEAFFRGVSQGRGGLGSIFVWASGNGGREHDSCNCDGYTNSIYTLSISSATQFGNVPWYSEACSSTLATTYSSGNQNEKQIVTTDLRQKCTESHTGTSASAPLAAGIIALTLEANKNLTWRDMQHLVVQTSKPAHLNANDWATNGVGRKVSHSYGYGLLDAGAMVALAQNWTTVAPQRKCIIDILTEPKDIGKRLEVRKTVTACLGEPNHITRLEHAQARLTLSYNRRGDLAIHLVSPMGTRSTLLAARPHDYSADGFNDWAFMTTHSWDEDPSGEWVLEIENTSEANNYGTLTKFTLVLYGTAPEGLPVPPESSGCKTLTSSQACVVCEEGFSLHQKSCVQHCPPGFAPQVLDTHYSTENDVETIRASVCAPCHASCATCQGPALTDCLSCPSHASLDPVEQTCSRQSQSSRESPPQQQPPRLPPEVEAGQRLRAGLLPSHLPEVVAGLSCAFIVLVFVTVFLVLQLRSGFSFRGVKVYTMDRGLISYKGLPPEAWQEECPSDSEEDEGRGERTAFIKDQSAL

Take `CCCCC/C(C=O)=C\c1ccccc1`: the Potency result in assay [1] is “inactive”.
For `C[C@](N)(Cc1ccc(O)cc1)C(=O)O`, the activity change, negative = cytotoxic in assay [2] was 0% [at 5.01 µM]; in assay [1] it was 10.4% [at 5.01 µM]; in assay [3], 0.623% [at 5.01 µM]; in assay [4], 0% [at 5.01 µM]; in assay [5] it was 17.6% [at 5.01 µM]; in [6], 11.7% [at 5.03 µM]. Moreover, the Potency result in [7] and in assay [8] was “inactive” in each case.
For the compound `CCN(CC)CCNC(=O)c1cc(Cl)c(N)cc1OC`, the result in assay [2], in assay [3], in [4], in assay [5], in assay [9] and in [6] was inactive. In addition, the Potency result in assay [1], in [7] and in assay [8] was “inactive” each time.
Consider `CC[N+](CC)(CC)CCOc1ccc(/C=C/c2ccccc2)cc1`, for which the Potency in [7] is 39.8 µM (active).
With `CC[C@H]1CN2CCc3cc(OC)c(OC)cc3[C@@H]2C[C@@H]1C[C@H]1NCCc2cc(OC)c(OC)cc21`, the Potency entry in [7] and in [8] was “inactive” in each case.
Consider `Cc1c(O)cccc1C(=O)N[C@@H](CSc1ccccc1)[C@H](O)CN1C[C@H]2CCCC[C@H]2C[C@H]1C(=O)NC(C)(C)C`, for which the Potency result in assay [7] and in assay [8] was “inactive” in each case.
As for `C[C@H](NC(CCc1ccccc1)C(=O)O)C(=O)N1CCC[C@H]1C(=O)O` (stereo partly drawn), the Potency entry in assay [7] and in [8] was “inactive” throughout.
As for `CC1=C(CC(=O)O)c2cc(F)ccc2/C1=C\c1ccc(S(C)(=O)=O)cc1`, the Potency result in assay [7] and in assay [8] was “inactive” each time.
On to `O=C(O)CN1C(=O)c2cccc3cccc(c23)C1=O`, for which the call in [2], in assay [5] and in [6] was inactive. For the same compound, in assay [1], the Potency is 3.69 µM (active).
For the compound `C[C@H]1O[C@@H](n2cc(F)c(=O)[nH]c2=O)[C@H](O)[C@@H]1O`, the Potency result in assay [7] and in assay [8] was “inactive” each time.
As for `CC(CN(C)C)CN1c2ccccc2CCc2ccccc21` (stereo not drawn), the Potency result in [7] and in assay [8] was “inactive” in each case.
With `C=Cc1c(C)c2cc3[nH]c(cc4nc(cc5nc(cc1[nH]2)C(C)=C5CCC(=O)O)C(CCC(=O)O)=C4C)c(C)c3C=C`, the Potency in assay [7] was 39.8 µM (active).
Take `COC(=O)C1=C(C)NC(C)=C(C(=O)OC)C1c1ccccc1[N+](=O)[O-]`: in assay [7], the Potency is 12.6 µM (active). Further, the Potency entry in [8] is “inactive”.
Turning to `CCCn1cnc2c1c(=O)n(CCCCC(C)=O)c(=O)n2C`, the Potency result in [7] and in assay [8] was “inactive” each time.
As for `CC(C)c1c(C(=O)Nc2ccccc2)c(-c2ccccc2)c(-c2ccc(F)cc2)n1CC[C@@H](O)C[C@@H](O)CC(=O)O`, the Potency entry in assay [7] and in assay [8] was “inactive” in each case.
As to `CN(C)CCOC(C)(c1ccccc1)c1ccccn1` (stereo not drawn), the Potency result in [7] and in assay [8] was “inactive” in each case.
Regarding `CC(C)(C)c1onc(OCP(=O)(O)O)c1CC(N)C(=O)O` (stereo not drawn), the Potency entry in [7] and in assay [8] was “inactive” in each case.
In the case of `Cc1ccc2nc(N)[nH]c(=O)c2c1Sc1ccncc1`, the Potency entry in assay [1] was “inactive”. Besides, the compound was called inactive in [3] and in assay [4].
Regarding `OCc1cc(C(O)CNCCCCCCOCCCCc2ccccc2)ccc1O` (stereo not drawn), the Potency in [7] was 56.2 µM (active); in [8] it was 26.7 µM (active).
`CN(C)CC[C@@H](c1ccc(Cl)cc1)c1ccccn1`: the Potency entry in [7] and in [8] was “inactive” each time.
As to `N=c1c[n+](N2CCOCC2)[n-]o1`, the Potency in [7] is 44.7 µM (active) and 50.1 µM (active). Moreover, the Potency entry in assay [8] is “inactive”.
As for `COc1ccc(Cl)cc1C(=O)NCCc1ccc(S(=O)(=O)NC(=O)NC2CCCCC2)cc1`, the Potency entry in assay [7] and in assay [8] was “inactive” throughout.
As to `O=c1cc[nH]c(=S)[nH]1`, the call in assay [2], in assay [3], in assay [4], in assay [5] and in assay [6] was inactive. Further, the Potency entry in assay [1] was “inactive”.
As to `CCN(CC)C(C)CN1c2ccccc2Sc2ccccc21` (stereo not drawn), the Potency in [7] was 25.1 µM (active).
On to `CCN(CC)CCOC(=O)C1(C2CCCCC2)CCCCC1`, for which the Potency result in [7] and in [8] was “inactive” each time.
Turning to `CC(CN1c2ccccc2Sc2ccccc21)N(C)C` (stereo not drawn), the Potency in [7] is 50.1 µM (active). For the same compound, the Potency entry in assay [8] was “inactive”.
`NC1[C@H]2CN(c3nc4c(cc3F)c(=O)c(C(=O)O)cn4-c3ccc(F)cc3F)C[C@@H]12` (stereo partly drawn): the figures for the Potency (in assay [7]; with Furin (Homo sapiens); in assay [8]) were 50.1 µM (active), 24.1 µM (active) and 23.8 µM (active), respectively.
Take `CSc1ccc2c(c1)N(CCC1CCCCN1C)c1ccccc1S2` (stereo not drawn): the Potency in assay [7] was 44.7 µM (active). Further, in assay [8], the Potency entry was “inactive”.
Regarding `C[C@@H]1C[C@H]2[C@@H]3C[C@H](F)C4=CC(=O)C=C[C@]4(C)[C@@]3(F)[C@@H](O)C[C@]2(C)[C@@]1(O)C(=O)CO`, the compound was called inactive in assay [2], in assay [3], in [9] and in [6]. The Potency entry in assay [1] was “inactive”.
Turning to `CC(C)C(=O)c1c(C(C)C)nn2ccccc12`, the Potency entry in [7] and in [8] was “inactive” throughout.
As for `O=C1N=C(O)CN1/N=C/c1ccc(-c2ccc([N+](=O)[O-])cc2)o1`, the Potency entry in assay [1] and in [8] was “inactive” in each case. For the same compound, the compound was classed as inactive in assay [3], in [4], in assay [5], in [9] and in assay [6].
Take `CNCC(O)c1ccc(O)c(O)c1` (stereo not drawn): the Potency entry in [7] and in [8] was “inactive” each time.
Turning to `CN(C)CCCN1c2ccccc2Sc2ccc(Cl)cc21`, in assay [8], the Potency result is “inactive”.
As to `C#CCN(C)Cc1ccccc1`, the Potency result in assay [8] was “inactive”.
On to `Nc1ncnc2c1ncn2[C@@H]1O[C@H](CO)[C@@H](O)[C@H]1O`, for which the Potency result in assay [8] is “inactive”.
`CCN(CC)CCNC(=O)c1c(C)[nH]c(/C=C2\C(=O)Nc3ccc(F)cc32)c1C`: the Potency entry in assay [8] was “inactive”.
